Bioassay records as filed in PubChem.
JMJD2E inh – JMJD2E (human) inhibition. B2RXH2. JMJD2E catalytic domain, FDH-coupled NADH fluorescence (FDH is formaldehyde dehydrogenase). Potency, µM (highest dose often 57.1 µM), inactives show at the top dose activity change, negative = inhibition, usual class: inhibitors. actives 1.6% (n = 230,000). AID 2147; active = well fitted inhibition curve with a large enough effect, not every such curve was filed as active; inconclusive = small, poorly fitted or top-dose-only effect, or another doubt; inactive = no such curve, though single readings can be large or run the other way;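 note: potency is the fitted concentration of half-maximal effect; 0% = wells with enzyme and -100% = buffer wells without enzyme; nearly all actives have a fitted effect of over 50% in size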
Target sequence (B2RXH2 1-337 limits assumed): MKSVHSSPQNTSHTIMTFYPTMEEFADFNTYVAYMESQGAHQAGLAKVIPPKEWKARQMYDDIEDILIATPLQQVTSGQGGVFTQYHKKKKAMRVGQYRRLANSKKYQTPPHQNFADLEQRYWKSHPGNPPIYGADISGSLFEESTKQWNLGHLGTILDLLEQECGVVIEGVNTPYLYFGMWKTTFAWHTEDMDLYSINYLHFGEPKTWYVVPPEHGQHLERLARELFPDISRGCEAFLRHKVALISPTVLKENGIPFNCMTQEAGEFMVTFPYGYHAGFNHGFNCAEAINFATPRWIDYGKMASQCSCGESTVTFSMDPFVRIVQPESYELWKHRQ
Sfp PPTase inh – Sfp phosphopantetheinyl transferase inhibition. Q9F4F7. Biochemical Sfp PPTase activity, qHTS. Potency, µM, for the others: largest response in the series, negative = inhibition, actives largely listed as inhibitors. actives 3.5% (n = 310,000). AID 1490;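 note: the enzyme is Sfp with the accession as filed and its product quenches rhodamine fluorescence; potency is the fitted concentration of half-maximal effect; 0% = enzyme reaction without inhibitor and -100% = no enzyme wells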
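Compounds were incubated with enzyme (final 15 nM) for 15 min at room temperature before substrate addition started the reaction. Fluorescence at 525 nm excitation, 598 nm emission was recorded immediately and after 30 minutes.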
Tau fibril FP – blocks human tau fibril formation measured by polarization; P10636; Potency, µM (series often up to 57.7 µM), inactives show at the top dose activity, negative = inhibition, usual class: inhibitors; actives 0.39% (n = 280,000); AID 1468; K18 P301L tau heparin fibrillization, Alexa594 FP, 6 h; note: potency is the fitted concentration of half-maximal effect; nearly all actives have a fitted effect of over 55% in size
Target sequence (P10636 561-689 P618L limits assumed): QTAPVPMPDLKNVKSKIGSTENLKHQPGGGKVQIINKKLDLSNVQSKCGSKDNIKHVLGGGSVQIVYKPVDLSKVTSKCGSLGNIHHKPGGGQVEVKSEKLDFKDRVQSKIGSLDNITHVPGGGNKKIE
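K18 P301L tau (15 uM unlabeled/0.24 uM Alexa 594-labeled, final) + compound + heparin 20 uM final; 100 mM NaOAc pH 7; 6 hr 37 C; ThT 30 uM final added, 1 hr RT; FP ex 555/em 632 nm.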
Tau fluor cs – counter-screen for tau fibril formation inhibitors. Potency, µM (highest dose often 57.7 µM), for inactives: top-dose activity change, negative = decrease. actives 0.93% (n = 280,000). tau K18 P301L Alexa594 fluorescence, heparin fibrillization. AID 1463; note: potency is the fitted concentration of half-maximal effect; nearly all actives have a fitted effect of over 55% in size
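Human tau K18 P301L (15 uM unlabeled, 0.24 uM Alexa 594-labeled) in 100 mM sodium acetate pH 7 with 20 uM heparin, 6 hr at 37 C. ThT 30 uM added, 1 hr ambient; Alexa 594 FP and total fluorescence read at 555/632 nm.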
FBPA coupling cs – coupling enzyme interference in Giardia aldolase counter-screen; activity change, negative = inhibition, % at 58.2 µM, hits read low; AID 2472; actives 0.67% (n = 290,000); coupling enzyme system counterscreen, AmpLite Red fluorescence; in the data active = activity change below about -30%
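Activity here indicates interference with the coupling reaction, not aldolase inhibition. Compounds at 57.5 uM final met coupling enzymes for 10 min at RT; substrate and AmpLite Red detection followed, with a 525/598 nm fluorescence read after 20 min.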
Tau ThT inhib – blocks human tau fibril formation measured by thioflavin T | P10636 | actives 2.1% (n = 270,000) | Potency, µM (highest dose often 57.4 µM), inactives show at the top dose activity, negative = inhibition, most hits filed as inhibitors | recombinant tau K18 P301L (four-repeat tau fragment), heparin-induced fibrillization, ThT fluorescence; note: potency is the fitted concentration of half-maximal effect; nearly all actives have a fitted effect of over 55% in size
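Tau K18 P301L fragment (15 uM unlabeled plus 0.24 uM Alexa 594-labeled) in 100 mM sodium acetate pH 7 with compound, fibrillization induced by 20 uM heparin for 6 hr at 37 C. Thioflavin T (30 uM) added, fluorescence read after 1 hr (ex 450, em 510 nm).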
* marks the source's active call; other numbers are inactive results; ? = inconclusive; . = not tested or not shown; ! = repeats disagree; [ ] = another dose, or the depositor's remark. Shown are actives, neighbours in structure and some others; about 5.3% of the full set was active somewhere. Unless noted, calls come from the whole dose curve; as a rule, active = well fitted curve in the direction sought with a large enough effect; inconclusive = small, poorly fitted or top-dose-only effect, or another doubt; inactive = no such curve, though single readings can be large; an effect the other way counts as inactive or inconclusive. Unless noted, % is set by controls: 0 for no effect and ±100 for the full control effect.

SMILES	JMJD2E inh	Sfp PPTase inh	Tau fibril FP	Tau fluor cs	FBPA coupling cs	Tau ThT inhib
Fc1ccc(CSc2nnc(-c3cccnc3)n2Cc2ccco2)cc1	1.1%	39.8µM*	3.4%	0.9%	2.8	-3.0%
CCCc1cc(C(=O)Cc2ccc(F)cc2)c(O)cc1O	-18.9%	-16.1%	-8.9%	?	-9.3	-4.8%
COc1ccc(CNC(=O)CCc2nc3cccnc3n2Cc2ccccc2)cc1	.	.	-9.9%	-7.7%	.	0.4%
COc1cc2c(cc1OC)CN(c1ccc([N+](=O)[O-])cc1C#N)CC2	5.1%	8.5%	10.2%	?	-2.7	?
C/C(CC(=O)NC(C)(C)C)=N\NC(N)=S	-18.8%	35.5µM*	1.6%	-5.0%	-0.9	-15.4%
CCOC(=O)/C=C/C(=O)Nc1ccccc1-c1ccccc1NC(=O)/C=C/C(=O)OCC	-1.9%	6.4%	?	-10.6%	0.7	20µM*
CCOCCCn1c(SCC(=O)Nc2ccc(OC)cc2)nc2ccccc2c1=O	.	50.1µM*	.	.	3.4	.
COc1ccc(N2C(=O)CC(Sc3ccccc3C(=O)O)C2=O)c([N+](=O)[O-])c1 (stereo not given)	-7.8%	14.1µM*	-7.8%	?	-1.4	14.1µM*
CCCCCc1cc(=O)oc2c(C(CCN3CCCC(C)C3)c3ccc4c(c3)OCO4)c(OC)cc(OC)c12 (stereo not given)	10.1%	0.4%	-2.9%	-8.4%	1.7	?
N[C@@H](CSS(=O)(=O)O)C(=O)O	?	44.7µM*	17.8µM*	-11.5%	-76.5*	12.6µM*
Cc1cc(NC(=O)CC(C)C)c(=O)n(Cc2c(F)cccc2Cl)c1	.	23.8%	.	.	-0.9	.
CC(C)COC(=O)c1ccc2c(c1O)C(=O)c1ccccc1C2=O	1.8%	-28.1%	10.2%	?	-40.9*	12.6µM*
CC(C)(C)OC(=O)N1CCC[C@H]1C(O)(c1ccccc1)c1ccccc1	13.6%	5.3%	5.3%	-4.6%	0.3	2.3%
O=C(NC(=S)Nc1cnc2ccccc2c1)c1ccccc1	?	56.2µM*	-1.4%	-0.2%	0.1	-13.6%
S=C(NN=C(C1CC1)C1CC1)Nc1ccccc1	-2.6%	20µM*	3.7%	-20.7%	-0.9	?
COc1ccc(/C=N/NC(=O)c2cc(O)c(O)c(O)c2)cc1Cn1cc([N+](=O)[O-])cn1	2.24µM*	-121.0%	0.3%	?	-24.5	?
O=C(CN1C(=O)CCc2cc(Br)ccc21)Nc1ccc(OC(F)(F)F)cc1	.	.	?	-11.4%	.	8.5%
O=c1c(-c2ccc(O)cc2)coc2cc(O)cc(O)c12	-1.2%	15.8%	-5.3%	?	7.9	?
CN(C)S(=O)(=O)c1ccc(C(=O)NCCN2C(=O)S/C(=C\c3cccnc3)C2=O)cc1	1.3%	39.8µM*	-2.8%	3.0%	-11.0	1.6%
O=c1c(-c2cc(O)c(O)c(O)c2)coc2cc(O)c(O)c(O)c12	2.82µM*	-92.1%	7.08µM*	?	-70.8*	3.55µM*
CCOC(=O)c1c(-c2ccc(C)s2)csc1N	1.3%	11.2µM*	0.9%	6.5%	-41.2*	9.2%
CC(=O)c1ccc(NC(=S)Nc2ccc(Br)c(Cl)c2)cc1	-5.5%	6.7%	?	?	2.3	8.9%
CC(C)=NNc1nc2c(c(=O)n(C)c(=O)n2C)n1C	10.2%	22.4µM*	-8.8%	-24.9%	-5.5	?
COc1ccc(-c2nc3cnc(N4CCNCC4)nc3n(Cc3cccs3)c2=O)cc1	.	?	.	.	7.1	.
CCOc1ccc(-c2nc(SCC(=O)Nc3cc(F)ccc3F)n3[nH]c(=O)cc3n2)cc1	.	.	-9.3%	-11.1%	.	-3.4%
SMILES	JMJD2E inh	Sfp PPTase inh	Tau fibril FP	Tau fluor cs	FBPA coupling cs	Tau ThT inhib
CSc1ccc(-c2nc3cnccn3c2Nc2ccc3c(c2)OCO3)cc1	-8.5%	?	?	?	-3.2	?
Cc1ccc(-n2c(SCC(=O)NCc3ccccc3)nc3n[nH]c(C)c3c2=N)cc1Cl	.	.	-9.3%	-4.4%	.	3.7%
Cc1ccc(NC(=O)c2ccc(NC(=O)N3CCSc4ncccc43)cc2)cc1Cl	.	.	?	-29.2%	.	-1.1%
COC(=O)C1=C(C(=O)OC)[C@@H]2N(C)c3ccccc3[C@@]23C[C@@H](C(=O)OC)N(S(=O)(=O)c2ccc(C(F)(F)F)cc2)C3=N1	3.3%[11.4 µM]	-6.9%	3.3%[11.6 µM]	-19.9%[11.6 µM]	-2.2	-3.9%[11.5 µM]
CCOc1cc(/C=N/Nc2ccc(C(=O)O)cc2)ccc1OC(=O)c1ccccc1C	-22.8%	-12.6%	?	0.708µM*[quencher]	-0.2	.
O=C(Cn1c(=O)n(Cc2nc(-c3ccccc3)no2)c(=O)c2cc3c(cc21)OCO3)Nc1cccc(C(F)(F)F)c1	.	.	10µM*	-9.4%	.	?
COc1ccc(Cn2c(NCC(C)C)nc3c2c(=O)n(C)c(=O)n3C)cc1	.	.	7.7%	?	.	?
CCOC(=O)C1C(=O)NC(SCC(=O)Nc2nccs2)=C(C#N)C1c1ccccc1OCC (stereo not given)	-5.0%	14.1µM*	?	-23.5%	4.9	?
COc1cccc(CS(=O)(=O)c2nnnn2CC(C)C)c1	-0.2%	3.2%	7.0%	2.9%	0.9	1.8%
COc1ccc(NS(=O)(=O)c2ccc3c(c2)[C@H]2C=CC[C@H]2[C@@H](c2ccc(C(=O)O)cc2)N3)cc1	.	-27.9%	-17.4%	?	1.8	25.1µM*
CCCCCCC(=O)Nc1nc(C)c(-c2csc(Nc3ccccc3OC)n2)s1	?	?	16.3%	14.1µM*[quencher]	-6.0	?
CCOc1ccc2[nH]c(=O)c(CN(Cc3nnnn3Cc3ccco3)C3CCCCC3)cc2c1	?	3.98µM*	?	-27.6%	-22.7	22.4µM*
Cc1cc(=O)n2nc(N(C)CC(=O)NCc3cccc(Br)c3)sc2n1	.	.	2.2%	-7.7%	.	-15.1%
CNc1ccc(/C=C/C(=O)c2ccc(C)cc2)cc1[N+](=O)[O-]	12.3%	1.3%	2.3%	-22.5%	0.4	3.16µM*
CCOc1ccc(C(=O)CSc2nnc(C3CC3)n2C)cc1	0.7%	?	-4.3%	-6.2%	-1.3	-13.9%
O=C(CCS(=O)(=O)Cc1ccccc1)N1CCN(c2ccc([N+](=O)[O-])cc2)CC1	8.0%	14.8%	-5.4%	-15.2%	1.2	?
COc1ccc(C(C)=O)c2c(O)cccc12	-9.5%	-0.6%	6.4%	-14.4%	-37.3*	?
CC1CN(CCOCCOc2ccccc2-c2ccccc2)CC(C)O1 (stereo not given)	.	44.7µM*	.	.	-2.2	.
Cc1ccccc1-n1c2nc(=O)[nH]c(=O)c-2cc2c(Cl)cccc21	.	.	8.1%	6.8%	.	2.4%
CCCOC(=O)Nc1sc2c(c1C(N)=O)CCCC2	-14.4%	8.7%	-4.9%	-7.8%	1.0	?
CCn1c2ccccc2c2cc(/C=N/NC(=O)c3cc(O)cc(O)c3)ccc21	6.7%	-19.1%	-1.6%	-5.1%	-17.9	-4.9%
